This note sets out measurements from PubChem BioAssay AID1259313 (Sanford-Burnham Center for Chemical Genomics, 2017).

Molecules are shown by their SMILES. Among all 340,000 compounds or so, about 8,500 (2.5%) were called active. The list comes from a sample in which actives are over-represented; it also holds similar structures and randomly drawn compounds. A number with no mark means an inactive call.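 How the source made its calls: active means melting temperature shift of at least 10% of the positive control shift, at one fixed dose; inactive means the rest.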

This assay relates to Glutamate receptor ionotropic, NMDA 3A (GRIN3A) ligand-binding domain. In words: NR3A LBD thermal stabilization by compounds – biophysical, differential scanning fluorimetry, uHTS, primary screen (AID 1259313). As to conditions: at 25 µM, stronger effect = higher value, 0% = protein alone, 100% = glycine-bound protein. In general terms: In DSF a fluorescence change marks the thermal transition of the protein.
Turning to `Cc1c(CN2CCCC(C(=O)c3cccc(Cl)c3)C2)c(=O)n(-c2ccccc2)n1C` (configuration not stated), the Tm shift relative to glycine control was -0.59%. Next, `c1ccc(C(=NNc2nc3ccccc3s2)c2ccccn2)cc1`: -7.5%.

Turning to `COc1ccc(OC)c(-c2csc(-c3cccs3)n2)c1`, the Tm shift relative to glycine control is 2.35%. Take `COc1cc(/C=N/Nc2nc3ccccc3s2)ccc1O`: the Tm shift relative to glycine control is 20.7% (active).

Turning to `Cc1cccc(OCCC(=O)Nc2cc(S(=O)(=O)N3CCCCC3)ccc2N2CCOCC2)c1`, the Tm shift relative to glycine control is 6.71%.

With `COc1cccc(CNS(=O)(=O)c2csc(C(N)=O)c2)c1`, the Tm shift relative to glycine control is 2.62%. Next, `COc1ccc(CCNC2=C(Cl)C(=O)N(Cc3ccccc3)C2=O)cc1OC`: 2.81%; `Clc1ccc(Nc2ccc3ccccc3n2)cc1`: 45% (active). Next, `CCNS(=O)(=O)c1ccc(NC(=O)Nc2cccc(C(F)(F)F)c2)cc1`: 38.8% (active). Turning to `CCOc1ccc(NC(=O)CCS(=O)(=O)c2ccc3c(c2)CCCN3C(=O)CC)cc1`, the Tm shift relative to glycine control was -2.2%. `COc1ccc(C(=O)NCc2nnc(SCC(=O)Nc3cccc(OC)c3)o2)cc1`: the Tm shift relative to glycine control was -1.39%. Next, `O=S(=O)(Nc1ccc(-n2cnnn2)cc1)c1ccc(Cl)cc1`: 0.42%. Next, `CCCN1C(=O)C(NS(=O)(=O)c2ccc(N)cc2)(C(F)(F)F)C(C(=O)OC)=C1C` (configuration not stated): 13.6% (active); `COc1ccc(CCNC(=O)C(=O)NCc2ccccc2C)cc1OC`: -1.17%; `CCOc1ccccc1NC(=O)Cn1ncc2ccc([N+](=O)[O-])cc21`: 1.06%. Next, `Cc1sc(NC(=O)C2=COCCO2)c(C#N)c1C`: -1.88%. As for `CN(CC(=O)Nc1cccc(F)c1)C(=O)CC1CCCC1`, the Tm shift relative to glycine control is 2.89%. Next, `O=C(NCC1COc2ccccc2O1)C1(c2ccccc2)CCCC1` (configuration not stated): -1.37%; `O=C(O)c1cc2ccccc2c(=O)s1`: -0.71%. Then `Cc1nonc1C(=O)N/N=C/c1ccc(O)cc1`, with -3.82%; and `C=CCn1c(C)cc(C2=NNC(=NCC)SC2)c1C`, with -0.92%. Next, `Cc1ccc(NC(=S)N2CCN(c3ncccn3)CC2)cc1C`: -1.38%. Turning to `CCCNC(=O)Nc1ccccc1C(=O)Nc1ccc(OC)cc1`, the Tm shift relative to glycine control was 0%. Then `O=C(NN1CCOCC1)c1cccc(F)c1`, with -0.08%; and `COc1ccc2nc(SCC(=O)Nc3c(C)cc(C)cc3C)[nH]c2c1`, with 2.89%. Then `O=C1CN(C(=O)CN2C(=O)NC3(CCCCC3)C2=O)c2ccccc2N1`, with -0.31%.

As for `O=C(Nc1ccc(S(=O)(=O)N2CCOCC2)cc1)c1ccc2ncsc2c1`, the Tm shift relative to glycine control is 23.1% (active).

In the case of `Cc1ccc(O/C=C2\OC(=O)c3ccccc32)cc1`, the Tm shift relative to glycine control is 49.4% (active). Then `Cc1cc(C(=O)COc2ccc(Br)cc2F)c(C)n1C1CC1`, with 1.06%; and `CCOc1ccc(NC(=O)CN(C)C(=O)COc2cccc(CC)c2)cc1OCC`, with 3.14%. Then `COc1ccccc1-n1cnc2cc(NS(=O)(=O)c3ccccc3)ccc21`, with 0.96%. Then `Oc1cccc2ccc(/C=C/c3ccc(Br)s3)nc12`, with 27.9% (active); and `O=C(Nc1ccc2oc(-c3ccccc3F)nc2c1)c1ccco1`, with -4.92%. For the molecule `Nc1nnc(SCC(=O)Nc2ccc3nc(SCC(=O)Nc4ccccc4)sc3c2)s1`, the Tm shift relative to glycine control is 29.3% (active).

Turning to `Cc1cc(NC(=O)c2ccc(F)cc2)ccc1NC(=O)c1ccco1`, the Tm shift relative to glycine control was -2.39%. Then `CCCOc1ccc(/C=N/NC(=O)C2CC2)c(OCCC)c1`, with 0.85%; and `Oc1ccc2nc(Cc3ccccc3)[nH]c2c1`, with -5.45%; and `CCOc1ccc(-n2c(SCC(=O)NC3CCS(=O)(=O)C3)nnc2-c2cccnc2)cc1` (configuration not stated), with -1.01%. Next, `CCS(=O)(=O)c1ccc(O)c(NC(=O)COc2ccc(Cl)cc2)c1`: 1.4%. Then `Cc1nn(Cc2ccccc2)c(C)c1CNC(=O)c1ccc(F)c(S(=O)(=O)N2CCOCC2)c1`, with 0.42%; and `CCCN(C(=O)CSc1nnc(N)s1)c1c(N)n(Cc2ccccc2)c(=O)[nH]c1=O`, with 5.76%; and `COc1ccc(N2CCN(CCCNC(=O)C3CCN(S(=O)(=O)N4CCOCC4)CC3)CC2)cc1`, with 1.84%. As to `O=C(Nc1ccc(C(F)(F)F)cc1)c1cccc(-n2cnnn2)c1`, the Tm shift relative to glycine control was -5.14%. Consider `CC(C)c1c(C(=O)N/N=C/c2ccc(-c3ccccc3)cc2)nnn1-c1nonc1N`, for which the Tm shift relative to glycine control was 1.62%. For `CC(=O)Nc1ccc(OC(=O)COc2ccc(Br)cc2)cc1`, the Tm shift relative to glycine control was 17.5% (active). `CCC(C)(C)NC(=O)C(c1cccc(OC)c1OC)N(CC(C)C)C(=O)CCC(=O)Nc1cc(C)on1` (configuration not stated): the Tm shift relative to glycine control is -1.85%.

Regarding `Cc1cccn2cc(-c3cccc(S(=O)(=O)N4CCCCC4)c3)nc12`, the Tm shift relative to glycine control was 5.23%.
